The values that follow come from PubChem BioAssay AID1569 (National Center for Advancing Translational Sciences (NCATS), 2009).

Records with an inconclusive call do not appear. Active and inactive are the calls of the source. Calls follow the shape of the dose curve; as a rule, active = well fitted inhibition curve with a large enough effect; inconclusive = small, poorly fitted or top-dose-only effect, or effect the other way, or another doubt; inactive = no such curve, though single readings can be large or run the other way.
Potency is read from the fitted curve at half-maximal effect.

This assay is described as follows: Confirmation Concentration-Response Assay for lipid storage modulators. Also: nearly all actives have a fitted effect of over 80% in size. Conditions: Drosophila S3 cells, lipid droplet BODIPY/CellTracker ratio, 18-24 h; series mostly up to 46.1 µM. The method in brief: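 Cells at 5,000/well received compound as a titration plus oleic acid (added as 400 uM solution) and were incubated 18–24 h at 24 °C. BODIPY 493/503 lipid signal and CellTracker Red cell count were read by 488-nm laser-scanning cytometry. Activity was normalised to 20 uM Triacsin C.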
On to `O=C(Nc1ccc(S(=O)(=O)N2CCCC2)cc1)c1ccc(CN2CCc3ccccc3C2)cc1`, for which the Potency is 14.1 µM (active). Turning to `COc1ccc(CCNC(=O)[C@H](C)N2C(=O)N3CCc4c([nH]c5ccccc45)[C@@]3(C)C2=O)cc1OC`, the Potency was 0.56 µM (active). With `CCOC(=O)c1cc2c(ccn2C)n1CC(=O)N1C(C)CCCC1C` (stereo not drawn), the Potency was 11.2 µM (active). Take `CCCCNc1cc(C)nc(NCc2ccccc2)n1`: the Potency was 7.91 µM (active). For the molecule `COc1ccc(CCNC(=O)CCCn2nc(C)n3ccnc3c2=O)cc1OC`, the Potency entry was “inactive”. In the case of `CCC(C)(C)NC(=O)C(c1cccn1C)N(Cc1ccc(OC)cc1)C(=O)Cn1nnc2ccccc21` (stereo not drawn), the Potency was 2.5 µM (active). Take `O=C(Nc1cccc(S(=O)(=O)N2CCCCC2)c1)c1ccccc1NS(=O)(=O)c1ccc(F)cc1`: the Potency was 28.1 µM (active). Regarding `c1ccc(-c2csc3ncnc(NCC4COc5ccccc5O4)c23)cc1` (stereo not drawn), the Potency is 1.99 µM (active).

Turning to `COc1ccc(C)cc1NC(=O)C1CCN(S(=O)(=O)c2cccc3cccnc23)CC1`, the Potency is 15.8 µM (active). For `COc1ccc(CCNC(=O)CC2SC(N)=NC2=O)cc1OC` (stereo not drawn), the Potency result is “inactive”. For `CCOc1ccc(CCNC(=O)COC(=O)COc2ccc(Br)cc2)cc1OCC`, the Potency result was “inactive”. Regarding `O=C(CC(O)(C(F)(F)F)C(F)(F)F)Nc1ccc(Cl)c(Cl)c1`, the Potency is 9.96 µM (active).

For the molecule `CNC(=O)NC(=O)C(C)OC(=O)c1c2c(nc3ccccc13)/C(=C/c1cccs1)CC2` (stereo not drawn), the Potency was 0.141 µM (active). Consider `COc1ccc(CCn2ccc(O)c(Cc3c(F)cccc3Cl)c2=O)cc1OC`, for which the Potency is 0.434 µM (active). With `O=C(NC1CCCc2c1cnn2-c1cc(F)cc(F)c1)c1cc[n+]([O-])cc1` (stereo not drawn), the Potency result was “inactive”. `CCOC(=O)c1c(C)[nH]c(C(=O)OCC(=O)NCCc2ccc(OCC)c(OCC)c2)c1C`: the Potency is 0.888 µM (active).

As for `CCN(CC)C(=O)c1sc2nc(-c3cccs3)cc(-c3cccs3)c2c1N`, the Potency was 7.91 µM (active). Regarding `Cc1ccc(C)c(OCc2cc(C(=O)N3CC[C@@H]4CCCC[C@H]4C3)no2)c1`, the Potency is 14.1 µM (active). Under `CC(Oc1ccc2oc3ccccc3c2c1)C(=O)NC12CC3CC(CC(C3)C1)C2` (stereo not drawn) stands 0.705 µM (active); under `CCOc1ccc(CCNC(=O)COC(=O)c2cccs2)cc1OCC`, 3.15 µM (active); under `CCOc1ccc(CCNC(=O)COC(=O)c2cccc(S(=O)(=O)N3CCCCC3)c2)cc1OCC`, “inactive”. For `O=C(NC1CCCc2c1cnn2-c1ccc(F)cc1F)c1ccccn1` (stereo not drawn), the Potency is 0.0112 µM (active). Take `CCOc1ccc(CCNC(=O)COC(=O)/C=C/c2ccccc2)cc1OCC`: the Potency was 3.53 µM (active).
